According to the supplement of paper PMC3545927:
The other results are listed elsewhere or left out. How many sequences the whole screen found active is unknown.

B1: FS-2288 (peptide)
chain: CARQCRSSQGAGNASASA
B2: FS-2437 (peptide)
chain: CARPKRYNSGAGNASASA
B3: FS-3176 (peptide)
chain: CARWKRDSSGAGNASASA
B4: FS-2999 (peptide)
chain: CARLVRESSGAGNASASA
B5: FS-2906 (peptide)
chain: CARDSRSSGGAGNASASA
B6: FS-2338 (peptide)
chain: CARIKRDSQGAGNASASA
B7: HC908 (peptide)
chain: CAKPGIYRFVAGNASASA
B8: HC1108 (peptide)
chain: CAGVVCAAILAGNASASA
B9: HC886 (peptide)
chain: CAVIDCNTCVAGNASASA
B10: HC400 (peptide)
chain: CAGPDQRPYCAGNASASA
B11: FS-1250 (peptide)
chain: CAQPRRHRRPAGNASASA
B12: FS-387 (peptide)
chain: CAVGRRYRRTAGNASASA
B13: FS-2936 (peptide)
chain: CARGRREARRAGNASASA
B14: FS-1432 (peptide)
chain: CAVPQRHRRTAGNASASA
B15: FS-1381 (peptide)
chain: CAPGRRRRRTAGNASASA
B16: HC878 (peptide)
chain: CAVATDALMTAGNASASA
B17: HC962 (peptide)
chain: CASWDQMWKCAGNASASA
B18: HC1378 (peptide)
chain: CAAAEEQKLPAGNASASA
B19: HC1118 (peptide)
chain: CAWMNRLIAFAGNASASA
B20: HC2315 (peptide)
chain: CAHVPCHRPSAGNASASA
B21: HC1701 (peptide)
chain: CAMNECSQHLAGNASASA
B22: HC2136 (peptide)
chain: CAEGVVCCSMAGNASASA
B23: HC1010 (peptide)
chain: CAEVLYREFDAGNASASA
B24: FS-1398 (peptide)
chain: CARGRRKKKCAGNASASA
B25: FS-1399 (peptide)
chain: CARGRRRRRTAGNASASA
B26: HC769 (peptide)
chain: CAPVVPQSFQAGNASASA
B27: FS-2318 (peptide)
chain: CARVKRRLLMAGNASASA
B28: FS-1940 (peptide)
chain: CARVPRDWDPAGNASASA
B29: FS-2197 (peptide)
chain: CARVKRRADPAGNASASA
B30: FS-2290 (peptide)
chain: CARQKRNKIPAGNASASA
B31: HC2402 (peptide)
chain: CAEVPCHRQSAGNASASA
B32: FS-2619 (peptide)
chain: CARVKRVSHSAGNASASA
B33: FS-2532 (peptide)
chain: CARVKRPQLMAGNASASA
B34: FS-1865 (peptide)
chain: CARQKRREERAGNASASA
B35: FS-1864 (peptide)
chain: CARQKRRAKPAGNASASA
B36: FS-2243 (peptide)
chain: CARVKRYRQSAGNASASA
B37: HC2006 (peptide)
chain: CAVMCCSMSYAGNASASA
B38: HC120 (peptide)
chain: CAVVCCPMSYAGNASASA
B39: FS-2099 (peptide)
chain: CARVKRFIQEAGNASASA
B40: FS-1939 (peptide)
chain: CARVKRQKISAGNASASA
B41: FS-2533 (peptide)
chain: CARVKRRIENAGNASASA
B42: FS-2531 (peptide)
chain: CARVKRPIENAGNASASA
B43: FS-2804 (peptide)
chain: CARSFRRIAGAGNASASA
B44: FS-2242 (peptide)
chain: CARVKRTHVPAGNASASA

Target: furin, P09958
Sequence (P09958 whole entry): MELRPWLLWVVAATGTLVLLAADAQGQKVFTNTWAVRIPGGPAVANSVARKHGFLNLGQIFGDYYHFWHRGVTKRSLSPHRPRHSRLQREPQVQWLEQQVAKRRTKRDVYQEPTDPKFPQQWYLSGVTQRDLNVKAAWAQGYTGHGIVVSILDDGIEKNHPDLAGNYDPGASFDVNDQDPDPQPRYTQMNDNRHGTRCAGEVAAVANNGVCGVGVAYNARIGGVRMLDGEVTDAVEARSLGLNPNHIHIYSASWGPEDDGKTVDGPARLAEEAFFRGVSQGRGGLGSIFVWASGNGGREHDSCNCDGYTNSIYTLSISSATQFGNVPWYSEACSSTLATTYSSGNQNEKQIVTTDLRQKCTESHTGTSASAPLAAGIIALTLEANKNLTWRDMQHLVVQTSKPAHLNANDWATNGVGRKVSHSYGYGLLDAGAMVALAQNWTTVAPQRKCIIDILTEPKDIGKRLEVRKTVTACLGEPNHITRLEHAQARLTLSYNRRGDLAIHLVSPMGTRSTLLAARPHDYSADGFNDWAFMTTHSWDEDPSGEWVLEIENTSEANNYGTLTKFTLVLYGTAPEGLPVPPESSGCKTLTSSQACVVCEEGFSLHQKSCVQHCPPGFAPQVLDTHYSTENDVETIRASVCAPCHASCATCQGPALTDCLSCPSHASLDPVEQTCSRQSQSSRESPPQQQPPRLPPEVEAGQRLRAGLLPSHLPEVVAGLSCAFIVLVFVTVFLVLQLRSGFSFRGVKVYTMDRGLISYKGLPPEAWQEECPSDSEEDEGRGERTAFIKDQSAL
Assay: furin cleavage Z-score vs untreated control; higher = more cleavage, active = 3.5 or more, inactive = 1 or less, 8 variable residues between constant flanks
Experimental: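 Multiplexed peptide-cDNA fusion cleavage assay. 8-mer variable peptides flanked by constant Cys-Ala (N-term) and Ala-Gly-Asn-Ala-Ser-Ala-Ser-Ala (C-term) and conjugated to a cDNA oligonucleotide were bead-immobilised via the N-terminus. They were treated with purified furin at a 1:10 enzyme:substrate ratio in 50 mM HEPES pH 7.5, 1 mM CaCl2, 100 mM NaCl for 7.5, 15 or 30 min. Released cDNA was counted by next-generation sequencing, and log counts versus no-furin controls were lowess-adjusted and converted to robust Z-scores.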

Sequence | furin cleavage Z-score (7.5 min) | furin cleavage Z-score (15 min) | furin cleavage Z-score (30 min)
B1 | 1.61 | 0.149 (inactive) | 1.21
B2 | 0.95 (inactive) | 0.51 (inactive) | 1.14
B3 | 10.7 (active) | 12 (active) | 10.2 (active)
B4 | -0.00522 (inactive) | 1.39 | 1.91
B5 | -0.675 (inactive) | -1.21 (inactive) | -0.52 (inactive)
B6 | 12.5 (active) | 13.5 (active) | 10.5 (active)
B7 | 1.16 | -1.32 (inactive) | 2.33
B8 | 0.833 (inactive) | 1.01 | 1.2
B9 | -1.17 (inactive) | -0.722 (inactive) | -1.34 (inactive)
B10 | 0.515 (inactive) | 0.00682 (inactive) | 0.075 (inactive)
B11 | 0.282 (inactive) | 1.35 | 0.113 (inactive)
B12 | 11.6 (active) | 9.35 (active) | 8.06 (active)
B13 | 6.61 (active) | 7.38 (active) | 6.43 (active)
B14 | 10.8 (active) | 9.86 (active) | 9.48 (active)
B15 | 7.92 (active) | 8.84 (active) | 6.67 (active)
B16 | -0.06 (inactive) | -0.775 (inactive) | 0.231 (inactive)
B17 | 1.5 | -0.918 (inactive) | -0.53 (inactive)
B18 | -1.36 (inactive) | -0.838 (inactive) | -1.05 (inactive)
B19 | 0.154 (inactive) | 0.647 (inactive) | 1.16
B20 | 1.79 | 0.404 (inactive) | 0.971 (inactive)
B21 | -0.476 (inactive) | 0.465 (inactive) | 1.3
B22 | 0.615 (inactive) | 1.53 | -0.0256 (inactive)

Sequence | furin cleavage Z-score (7.5 min) | furin cleavage Z-score (15 min) | furin cleavage Z-score (30 min)
B23 | -0.000681 (inactive) | -0.163 (inactive) | -0.163 (inactive)
B24 | 0.559 (inactive) | 2.05 | 2.1
B25 | 6.1 (active) | 5.39 (active) | 6 (active)
B26 | 0.521 (inactive) | -0.599 (inactive) | -1.31 (inactive)
B27 | 1.78 | 2.84 | 5.21 (active)
B28 | -0.333 (inactive) | -0.446 (inactive) | 1.11
B29 | 8.92 (active) | 9.27 (active) | 8.27 (active)
B30 | 0.00727 (inactive) | -0.821 (inactive) | 0.672 (inactive)
B31 | 0.566 (inactive) | 0.909 (inactive) | 1.17
B32 | -0.25 (inactive) | 0.383 (inactive) | 1.16
B33 | 1.35 | -0.179 (inactive) | -0.384 (inactive)
B34 | -0.0741 (inactive) | 1.57 | 0.905 (inactive)
B35 | 5.33 (active) | 6.71 (active) | 6.66 (active)
B36 | 3.13 | 4.29 (active) | 5.21 (active)
B37 | 0.223 (inactive) | 0.521 (inactive) | 0.261 (inactive)
B38 | -0.00854 (inactive) | 1.19 | 0.154 (inactive)
B39 | 5.75 (active) | 5.53 (active) | 5.92 (active)
B40 | 2.51 | 3.08 | 4.8 (active)
B41 | 4.86 (active) | 7.07 (active) | 8.34 (active)
B42 | -0.853 (inactive) | 0.717 (inactive) | -0.955 (inactive)
B43 | -0.414 (inactive) | -1.36 (inactive) | -1.34 (inactive)
B44 | 4.22 (active) | 8.01 (active) | 3.97 (active)
